NPC1 prom act – qHTS Assay for NPC1 Promoter Activators; Huh7 NPC1 promoter luciferase reporter, 24 h; Potency, µM (series often up to 9.22 µM), inactives show at the highest dose activation, most hits filed as activators; 320,000 compounds, 2.4% hits; AID 485313, 2010; note: % of control where 0% means no effect; nearly all actives have a fitted effect of over 60% in size
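Stable NPC1-promoter luciferase Huh7 line; cpd (DMSO) 24 h, 37 °C, 5% CO2; Amplite luciferase reagent 10 min RT; luminescence readout. qHTS format.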
Rab9 prom act – qHTS Assay for Rab9 Promoter Activators | 320,000 compounds, 2.8% hits | Huh7 Rab9 promoter-luciferase reporter, luminescence, 24 h | Potency, µM (doses to about 9.22 µM), inactives show at the highest dose activation, negative = inhibition, most hits filed as activators; note: % of control where 0% means no effect; nearly all actives have a fitted effect of over 60% in size
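Rab9 promoter-driven luciferase in stably transfected Huh7 cells; 1500 cells/well rested 2 h, exposed to compound in DMSO for 24 h at 37 °C, 5% CO2. Luminescence read 10 min after adding luciferase reagent at ambient temperature.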
FLuc modulator – qHTS profiling assay for firefly luciferase inhibitor/activator using purifed enzyme and Km concentrations of substrates (counterscreen for miR-21 project); 360,000 compounds, 6.9% hits; AID 588342, 2011; Potency, µM (doses to about 57.5 µM), inactives show top-dose activity change, negative = inhibition, most hits filed as inhibitors; Luciferin 4-monooxygenase (Photinus pyralis), P08659; purified FLuc, Km substrates, luminescence inhibition;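 note: plate controls were vehicle for no effect and reference inhibitor for full effect; nearly all actives have a fitted effect of over 55% in size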
Target sequence (P08659 whole entry, looked up): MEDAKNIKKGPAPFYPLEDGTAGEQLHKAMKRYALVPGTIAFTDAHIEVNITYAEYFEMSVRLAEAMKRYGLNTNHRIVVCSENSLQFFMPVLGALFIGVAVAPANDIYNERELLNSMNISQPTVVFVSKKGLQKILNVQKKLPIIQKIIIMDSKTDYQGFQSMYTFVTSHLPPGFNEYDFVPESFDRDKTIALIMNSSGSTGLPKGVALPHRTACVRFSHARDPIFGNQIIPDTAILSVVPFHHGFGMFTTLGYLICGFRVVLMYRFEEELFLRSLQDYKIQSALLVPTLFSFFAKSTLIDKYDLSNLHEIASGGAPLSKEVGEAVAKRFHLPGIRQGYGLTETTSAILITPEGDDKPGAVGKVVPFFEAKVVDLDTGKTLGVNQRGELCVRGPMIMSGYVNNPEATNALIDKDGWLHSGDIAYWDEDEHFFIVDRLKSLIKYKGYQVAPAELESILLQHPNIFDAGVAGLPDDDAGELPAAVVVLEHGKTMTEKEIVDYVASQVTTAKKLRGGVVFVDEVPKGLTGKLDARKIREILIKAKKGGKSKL
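Purified P. pyralis luciferase (10nM final) with 10uM D-luciferin and 10uM ATP (Km levels) in 50mM Tris acetate pH 7.5, 10mM Mg acetate, 0.01% Tween-20, 0.05% BSA; qHTS 6-point titration, ~60 µM downward; luminescence read.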
ELG1 genotox – qHTS screen for small molecules that induce genotoxicity in human embryonic kidney (HEK293T) cells expressing luciferase-tagged ELG1 | HEK293T ELG1-luciferase reporter, luminescence, 16 h | Potency, µM (highest dose often 46 µM), inactives show top-dose activity change, positive = activation, hits mostly activators | 330,000 compounds, 1.3% hits | AID 504466, 2011; note: % of control where 0% means no effect; nearly all actives have a fitted effect of over 60% in size
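After overnight (16 hr) compound treatment at 37 °C, ELG1-luciferase HEK293T cells were lysed with ONE-Glo; luminescence quantified 30 min later at room temperature.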
SMN2 splice enh – qHTS Assay for Enhancers of SMN2 Splice Variant Expression. 210,000 compounds, 2.8% hits. Potency, µM (doses to about 46.1 µM), for inactives: top-dose activity change, positive = activation, usual class: activators. AID 1458, 2008. HEK293 SMN2-luciferase splicing reporter, luminescence, 30-36 h; note: % of control where 0% means no effect; nearly all actives have a fitted effect of over 55% in size
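HEK293 cells carry an SMN2 […]–luciferase reporter in which exon 7 inclusion puts luciferase in frame. Cells were plated 10-12 h before compound addition, then incubated 30-36 h at 37C. ONE-Glo luminescence was read; sodium butyrate at 4.5 mM final served as control.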
* hit, by the source's call; [ ] = dose if it differs, or a comment. A selection: hits, their analogues and other compounds. The true share with any hit is near 7.5%. Calls come from the whole dose curve; as a rule, active = well fitted curve in the direction sought with a large enough effect; inconclusive = small, poorly fitted or top-dose-only effect, or another doubt; inactive = no such curve, though single readings can be large; an effect the other way counts as inactive or inconclusive. Potency is the fitted concentration of half-maximal effect.

Screening Cc1ccc(NC(=O)CN(C)CC(=O)Nc2ccc(N3CCOCC3)cc2)c([N+](=O)[O-])c1 returned NPC1 prom act -0.1%, Rab9 prom act -0.2%, FLuc modulator -5.9%, ELG1 genotox 5.4% and SMN2 splice enh -6.6%.
`CC1(c2ccc3noc(-c4ccc(F)cc4)c3c2)OCCO1` gave NPC1 prom act 0.6%, Rab9 prom act -1.5%, FLuc modulator inconclusive, ELG1 genotox -0.7% and SMN2 splice enh -72.4%.
Screening COc1ccccc1/C=N/NC(=O)CCn1cnc2ccccc21 returned NPC1 prom act -4.6%, Rab9 prom act -2.1%, FLuc modulator -1.4%, ELG1 genotox 4.3% and SMN2 splice enh -0.2%.
O=C(O)CCCn1c(O)c(C=C2N=c3ccccc3=N2)sc1=S was read as NPC1 prom act -9.8%, Rab9 prom act -5.1%, FLuc modulator 6.01µM* and ELG1 genotox 10.7%.
`Cn1c(-c2ccc(Br)o2)nc2ccccc21` gave NPC1 prom act 1.41µM*, Rab9 prom act 1.41µM*, FLuc modulator 2.39µM*, ELG1 genotox inconclusive and SMN2 splice enh 12.6µM*.
`CCOc1cccc(C(=O)Nc2ccc(S(=O)(=O)Nc3cc(C)on3)cc2)c1` gave NPC1 prom act 0.8%, Rab9 prom act -1.2%, FLuc modulator inconclusive and ELG1 genotox 6.3%.
For CC1CCCCC1NC(=O)COC(=O)c1c2c(nc3ccccc13)/C(=C/c1ccco1)CC2 (centres undefined) the results were NPC1 prom act 10.6%, Rab9 prom act 18.9%, FLuc modulator inconclusive, ELG1 genotox 0.9% and SMN2 splice enh 26.5%.
Screening Clc1ccc(Nc2nc3cccnc3s2)cc1 returned NPC1 prom act 2.82µM*, Rab9 prom act 2.51µM*, FLuc modulator inconclusive, ELG1 genotox inconclusive and SMN2 splice enh 12.6µM*.
`CC(C)(N)C(=O)N[C@@H]1C(=O)N2[C@@H]1SC(C)(C)[C@H]2C(=O)O` gave SMN2 splice enh -9.0%[9.22 µM].
`COc1ccc(NC(=O)Nc2nnc(-c3ccccc3F)s2)cc1` gave NPC1 prom act inconclusive, Rab9 prom act 2.82µM*, FLuc modulator -3.4%, ELG1 genotox 1.1% and SMN2 splice enh 13.6%.
For NS(=O)(=O)c1c(Sc2ccccc2C(=O)O)ccc2ccccc12 the results were NPC1 prom act 19.9%, Rab9 prom act inconclusive, FLuc modulator inconclusive and ELG1 genotox inconclusive.
Brc1ccc(-c2cn3nc4c(nc3n2)CCCC4)cc1 was read as NPC1 prom act 0.1µM*, Rab9 prom act 0.282µM*, FLuc modulator 0.269µM*, ELG1 genotox inconclusive and SMN2 splice enh 3.98µM*.
C=CCSC1=N/C(=C\c2ccc(C)o2)C(=O)S1 was read as NPC1 prom act 0.6%, Rab9 prom act -0.5%, FLuc modulator 15.1µM*, ELG1 genotox -0.1% and SMN2 splice enh -15.7%.
`COc1ccc(/C=C2\CCC(C3CCCC3)C2=O)cc1` (centres undefined) gave NPC1 prom act 3.98µM*, Rab9 prom act 3.55µM*, FLuc modulator 0.477µM* and ELG1 genotox inconclusive.
O=C(CCSc1ccccc1)N1CCN(C(=O)c2ccco2)CC1 was read as NPC1 prom act 15.7%, Rab9 prom act 25.5%, FLuc modulator -11.2% and ELG1 genotox inconclusive.
CC/C=C/C(=O)N1CC2(CC(c3cccc(NC(=O)COc4ccc(Cl)cc4)c3)=NO2)C[C@H]1C(N)=O (some centres undefined) was read as NPC1 prom act 5.1%, Rab9 prom act -0.2%, FLuc modulator 12µM* and ELG1 genotox -10.7%.
Screening O=C(Nc1ccc(F)c(F)c1)c1ccc2c(c1)OCO2 returned NPC1 prom act 2.51µM*, Rab9 prom act inconclusive, FLuc modulator 9.53µM*, ELG1 genotox 3.66µM* and SMN2 splice enh 12.7%.
`O=C(Nc1ccc2c(c1)OCO2)OCc1ccccc1` gave NPC1 prom act 1.58µM*, Rab9 prom act 1.26µM*, FLuc modulator 6.01µM*, ELG1 genotox inconclusive and SMN2 splice enh 20µM*.
For C/C(=N\Nc1cccc(C(=O)O)c1)c1cc2ccccc2o1 the results were NPC1 prom act inconclusive, Rab9 prom act 2.24µM*, FLuc modulator 10.7µM*, ELG1 genotox inconclusive and SMN2 splice enh 11.2µM*.
`CNC(=O)c1cc2c(s1)CCCCCC2` gave NPC1 prom act 0.1%, Rab9 prom act 2.6%, FLuc modulator 13.5µM*, ELG1 genotox 0.4% and SMN2 splice enh 4.2%.
Screening O=C(CC12CC3CC(CC(C3)C1)C2)NC(=S)Nc1ccc(CN2CCOCC2)cc1 returned NPC1 prom act -14.0%, Rab9 prom act -3.0%, FLuc modulator -1.6%, ELG1 genotox -1.0% and SMN2 splice enh -36.9%.
`C/C(=N\Nc1nccnc1Cl)c1c(F)c(F)c(F)c(F)c1F` gave NPC1 prom act 0.4%, Rab9 prom act 5.4%, FLuc modulator 0.3%, ELG1 genotox 1.0% and SMN2 splice enh -0.9%.
For Cc1c(C(C)(C)C)sc(=NC(=O)c2ccccc2O)n1C the results were NPC1 prom act 2.82µM*, Rab9 prom act 1µM*, FLuc modulator 0.953µM* and ELG1 genotox inconclusive.
Screening Cc1nnc(-c2cnn(-c3ccccc3)c2N)n1Cc1ccncc1 returned NPC1 prom act -3.6%, Rab9 prom act 6.7%, FLuc modulator 3.8%, ELG1 genotox 1.9% and SMN2 splice enh -6.4%.
`O=C(c1cc(-c2ccccc2)on1)N1CCN(C(=O)c2ccco2)CC1` gave NPC1 prom act -0.1%, Rab9 prom act 0.0%, FLuc modulator inconclusive, ELG1 genotox inconclusive and SMN2 splice enh 20.3%.
Nc1ccc(-c2nc3c(ccc4ccccc43)[nH]2)cc1 was read as NPC1 prom act inconclusive, Rab9 prom act inconclusive, FLuc modulator 2.39µM* and ELG1 genotox inconclusive.
For Cc1cc(NC(=O)c2ccc(-c3ccccc3F)o2)no1 the results were NPC1 prom act 3.55µM*, Rab9 prom act 4.47µM*, FLuc modulator 15.1µM*, ELG1 genotox inconclusive and SMN2 splice enh 12.6µM*.
For COC(=O)c1ccc(CSc2nc(-c3ccccc3)cs2)o1 the results were NPC1 prom act 12.0%, Rab9 prom act 12.2%, FLuc modulator 8.49µM*, ELG1 genotox 11.6% and SMN2 splice enh 2.2%.

Compound activity deposited in PubChem BioAssay by National Center for Advancing Translational Sciences (NCATS).
